The source made the active and inactive calls. The calls were made as follows: active = hit-call score of the fitted dose curve at least 0.9, where 1 is the maximum; inactive = score below 0.9.

Read-out in this experiment: Forkhead box O1 (FOXO1), FOXO1 (gene 2308)
Nature of the experiment: LTEA_HepaRG_FOXO1: Life Technologies and Expression Analysis (LTEA) Assay for Forkhead box O1 (FOXO1) using HepaRG (AID 2283456). The following applies: mRNA level, 48 h; actives raise or lower the signal. In outline: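 FOXO1 transcript quantified by qRT-PCR after 48 h chemical exposure (top 100 uM, half-log steps, 0.5% DMSO) of HepaRG cells, housekeeping-normalized (ACTB/GAPDH/POLR2A). Changes fitted in both directions relative to vehicle.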
`COc1cccc(C(=O)NN(C(=O)c2cc(C)cc(C)c2)C(C)(C)C)c1C`: the molecule was classed as inactive. For `O=C(O)c1cc(Oc2ccc(C(F)(F)F)cc2Cl)ccc1[N+](=O)[O-]`, the molecule was classed as inactive.

Take `Cc1cc(C2CC2)nc(Nc2ccccc2)n1`: the molecule was classed as inactive. The same measure, in the same setting: the value for `CNC(=O)Oc1cccc2c1OC(C)(C)O2` was “inactive”; that for `CC(C1CC1)C(O)(Cn1cncn1)c1ccc(Cl)cc1` (configuration not stated) was “inactive”; that for `CSc1nnc(C(C)(C)C)c(=O)n1N` was “inactive”. Usually AC50 stands for the concentration at which the activity in the assay is half-maximal. As to `CCCOCC(=Nc1ccc(Cl)cc1C(F)(F)F)n1ccnc1`, the AC50 is 50 µM (active). Turning to `COP(=O)(NC(C)=O)SC` (configuration not stated), the molecule was classed as inactive. Turning to `CCOC(=O)COc1cc(-c2nn(C)c(OC(F)F)c2Cl)c(F)cc1Cl`, the molecule was called inactive. Turning to `CN(C)C(=O)Nc1cccc(C(F)(F)F)c1`, the outcome was inactive. Turning to `Nc1nc(N)nc(NC2CC2)n1`, the molecule was classed as inactive. Same read-out and setting: the value for `CN(C)NC(=O)CCC(=O)O` was “inactive”.

Regarding `CNC(=O)ON=C(SC)C(=O)N(C)C`, the result was inactive. The same measure, in the same setting: the value for `CCc1cccc(C)c1N(C(=O)CCl)C(C)COC` (configuration not stated) was “inactive”; that for `CCOP(=S)(OCC)Oc1ccc2c(C)c(Cl)c(=O)oc2c1` was “inactive”. With `CNc1cnn(-c2cccc(C(F)(F)F)c2)c(=O)c1Cl`, the outcome was inactive.

As to `CC(C)[C@H](C(=O)O[C@H](C#N)c1cccc(Oc2ccccc2)c1)c1ccc(Cl)cc1`, the result was inactive. Take `COc1ccc(C(=CC(=O)N2CCOCC2)c2ccc(Cl)cc2)cc1OC`: the molecule was classed as inactive. For `CCOP(=O)(NC(C)C)Oc1ccc(SC)c(C)c1` (configuration not stated), the call was inactive. The same measure, in the same setting: the value for `CSc1nc(NC(C)C)nc(NC(C)C)n1` was “inactive”; that for `CC1(C(=O)Nc2ccc(O)c(Cl)c2Cl)CCCCC1` was “inactive”. For the molecule `CCNc1nc(Cl)nc(NC(C)(C)C#N)n1`, the result was inactive.

Values taken from PubChem BioAssay (EPA / NIEHS).
